According to PubChem BioAssay (NCI):
About 83,000 compounds went through this panel and 20% of them were active in at least one assay; those are over-represented in the sample as a whole.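 Interpretation: 100, growth as untreated; towards 0, rising growth inhibition; 0, no net growth; 0 to -100, cell death. Compounds scoring below 10 were considered active.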 Calls of active or inactive are those of the source.

Columns and labels:
Experiment in all cases: NCI-60 one-dose screen, 48 h (100 = growth as untreated, 0 = no growth, -100 = all killed)
Details in all cases: 10 µM unless noted
[1] = system: T-47D breast
[2] = system: BT-549 breast
[3] = system: MDA-MB-435 melanoma
[4] = system: SW-620 colon
[5] = system: MCF7 breast
[6] = system: HCT-116 colon
[7] = system: HCC-2998 colon
[8] = system: KM12 colon

Measured: growth

O=CNc1ccc2c(c1)Cc1cccc(NC=O)c1-2
inactive: [1] 96.8% | [2] 94.1% | [3] 100% | [4] 98.2% | [5] 86.1% | [6] 95.2% | [7] 97.4% | [8] 67.8%

CN(CCCCCl)P(=O)(OCc1ccc([N+](=O)[O-])o1)C(F)(F)c1ccc(CC(=O)NC[C@@H](O)/C=C\[C@@H](O)[C@H](CO)Cc2ccccc2)cc1 (some centres not stated)
inactive: [1] 75.5% | [2] 90.7% | [3] 65.4% | [4] 87.7% | [5] 59.9% | [6] 93.3% | [7] 105% | [8] 85.5%

CCNc1ncnc2c1cnn2C1CCCO1 (configuration not stated)
inactive: [1] 104% | [2] 105% | [3] 103% | [4] 100% | [5] 102% | [6] 100% | [7] 109% | [8] 99.1%

C=C1C(=O)O[C@H]2[C@H]1CC/C(COC(=O)c1cc3cc(OC)ccc3[nH]1)=C\CC[C@@]1(C)O[C@@H]21
active: [1] -60.6% | [2] -55.3% | [3] -91.9% | [4] -75.7% | [5] -61.3% | [6] -94.8% | [7] -74.2% | [8] -67.9%

O=c1ccccc(-c2ccc(-c3ccco3)cc2)c1O
inactive: [1] 28.7% | [2] 28.1% | [3] 26.3% | [4] 27.8% | [5] 15.3% | [6] 21.8% | [7] 41.1% | [8] 23%

COc1ccc(C2C(C#N)=C(N)Oc3n[nH]c(-c4cccs4)c32)cc1I (configuration not stated)
inactive: [1] 94.4% | [2] 92.1% | [3] 66.7% | [4] 83.8% | [5] 69.4% | [6] 91.9% | [7] 95.9% | [8] 86.2%

COc1cccc(/C=C2\SC(=Nc3ccc(NC(C)=O)cc3)NC2=O)c1OC
inactive: [1] 89.2% | [2] 97.8% | [3] 52.1% | [4] 92% | [5] 92.6% | [6] 98% | [7] 101% | [8] 89.4%

COc1cc(Nc2cc(C)nc(N3CCN(c4ccnc5cc(Cl)ccc45)CC3)n2)cc(OC)c1
active: [1] 8.17% | [3] -2.88% | [5] 5.32% | [6] 2.14% | [7] 7.77% | [8] 3.72%
inactive: [2] 41.8% | [4] 15.9%

Cn1nc(N)c2cc([C@@H]3Nc4ccc5[nH]ncc5c4[C@H]4C5CCC(C5)[C@@H]34)ccc21 (some centres not stated)
active: [3] -66.6%
inactive: [1] 43.6% | [2] 38% | [4] 22.4% | [5] 18.8% | [6] 14.5% | [7] 18% | [8] 16.6%

O=C1/C(=C(/c2ccccc2)N2CCOCC2)Cc2ccccc21
active: [1] -34.4% | [2] -7.68% | [4] 0.554% | [6] -46.3% | [7] -71.8%
inactive: [3] 12.6% | [5] 17.9% | [8] 36.2%

COc1ccc(C2CC(c3ccc4ccccc4c3)=NN2/C=C2\SC(=S)N(NC(=O)Cc3ccccc3Nc3c(Cl)cccc3Cl)C2=O)cc1 (configuration not stated)
active: [3] -49.8%
inactive: [1] 19.2% | [2] 30% | [4] 22.6% | [5] 22.5% | [6] 18.6% | [7] 31.2% | [8] 16%

Cc1ccc(NC(=O)/C=C/c2ccccc2)c(C(N)=O)c1
active: [3] -45.5%
inactive: [1] 27.6% | [2] 94% | [4] 22.7% | [5] 15.7% | [6] 34.4% | [7] 80.8% | [8] 14.4%

COc1ccc(CCNc2nc3c(c(=O)n(Cc4ccc(Br)cc4)c(=O)n3C)n2C)cc1OC
inactive: [1] 66.2% | [2] 86.5% | [3] 99.2% | [4] 99.5% | [5] 94.4% | [6] 90.5% | [7] 101% | [8] 100%

CN(Cc1cc(Cl)cc(Cl)c1O)Cc1cc(Cl)cc(Cl)c1O
inactive: [1] 76.4% | [2] 86.4% | [3] 68.2% | [4] 73.2% | [5] 67.6% | [6] 58.9% | [7] 83.5% | [8] 74.8%
